The list is not random: actives were taken first. Their share in the collection is about 5.2%.
M18AAP inhibitor – blocks P. falciparum M18 aspartyl aminopeptidase. recombinant PfM18AAP, H-Glu-NHMec fluorogenic cleavage. inhibition, % at 7.35 µM. 290,000 tested, 1.2% active. AID 1822;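 active = inhibition above the campaign mean inhibition over all tested compounds plus 3 SD, cut at about 28% in these data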;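 note: 0% = plate median of test compound wells and 100% = 2 mM ZnCl2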
Yeast superoxide – lowers age-related superoxide in aged yeast cells | superoxide response (% of plate mean), % at 10 µM | 330,000 tested, 0.18% active | S. cerevisiae aged cells, superoxide DHE fluorescence; stronger effect = lower value;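 active = superoxide response under a set limit, about three screen SD below normal, cut at about 65% in these data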;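 note: yeast aged for seven days with compound at 30 °C before DHE staining; 100% = average MFI of all compound-treated wells on the plate with controls excluded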
ALR H2O2 inh – human ALR oxidase inhibition via reduced H2O2. P55789. purified ALR, DTT oxidation, H2O2 HRP-luminol luminescence. inhibition, % (no concentration beside the values). 290,000 tested, 3.8% active. AID 485317;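 active = mean replicate inhibition above about 79%, with every replicate also reaching it, limit read from the data; inconclusive = only one of the two criteria met; inactive = mean below limit and not every replicate reaching it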
NRP1-CendR mod – NRP-1/CendR interaction modulation; FAM-RPARPAR peptide binding to NRP-1, fluorescence polarization; inhibition, % at 25 µM; 360,000 tested, 0.85% active;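 active = inhibition or corrected inhibition above about 18%, plus a signal ratio from 0.5 to 1.5, limit read from the data, passing the limit was not always enough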
A3G deaminase – blocks human APOBEC3G single-stranded DNA deamination | recombinant A3G, ssDNA deamination FAM/TAMRA fluorescence | inhibition, % at 20 µM | 330,000 tested, 0.28% active | Q9HC16;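 active = inhibition of at least 40% at 20 µM, with no more than 30% in the related APOBEC3A deaminase screen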;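 note: plate controls were DMSO wells with A3G for no effect and wells lacking A3G enzyme for full effect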
Target sequence (Q9HC16 whole entry, looked up): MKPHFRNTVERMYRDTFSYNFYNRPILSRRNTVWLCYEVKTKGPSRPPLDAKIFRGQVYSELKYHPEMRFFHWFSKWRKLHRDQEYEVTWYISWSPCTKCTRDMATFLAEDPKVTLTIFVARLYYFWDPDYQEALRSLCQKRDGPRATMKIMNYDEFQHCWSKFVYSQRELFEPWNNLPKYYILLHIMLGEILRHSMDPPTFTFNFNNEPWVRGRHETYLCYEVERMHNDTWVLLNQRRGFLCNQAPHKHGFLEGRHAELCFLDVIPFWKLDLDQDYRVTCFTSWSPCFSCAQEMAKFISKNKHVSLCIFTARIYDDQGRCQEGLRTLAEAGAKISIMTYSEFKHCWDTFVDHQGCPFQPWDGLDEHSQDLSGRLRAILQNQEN
APOBEC3A inh – inhibitors of human APOBEC3A DNA deaminase. recombinant A3A, FAM/TAMRA ssDNA deamination fluorescence. inhibition, % at 20 µM. 330,000 tested, 0.41% active. AID 493011;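 active = at least 40% inhibition at 20 µM here, with at most 30% in a related deaminase screen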;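 note: plate controls were A3A with DMSO for no effect and wells lacking A3A enzyme for full effect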
Target sequence (P31941 whole entry, looked up): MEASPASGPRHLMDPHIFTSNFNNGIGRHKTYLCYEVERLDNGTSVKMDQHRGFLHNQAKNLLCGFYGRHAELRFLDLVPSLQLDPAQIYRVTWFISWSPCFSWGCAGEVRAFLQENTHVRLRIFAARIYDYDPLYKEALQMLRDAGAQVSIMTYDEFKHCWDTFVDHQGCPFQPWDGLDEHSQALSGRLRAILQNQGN
* marks the source's active call; other numbers are inactive results; ? = inconclusive; · = not tested or not shown.

SMILES | M18AAP inhibitor | Yeast superoxide | ALR H2O2 inh | NRP1-CendR mod | A3G deaminase | APOBEC3A inh
N/C(=N\O)c1ccc(NC(=O)c2ccc(Br)o2)cc1 | 1 | 105 | 98* | 10 | -5 | -5
CCOC(=O)C1C(=O)NC(c2ccccc2)=NC1c1ccc(F)cc1 (stereo not given) | -15 | 83 | 98* | 4 | -2 | -3
CC1CN(C(=O)c2cc3cc([N+](=O)[O-])ccc3oc2=O)CC(C)O1 (stereo not given) | -9 | 101 | -8 | -4 | -1 | -1
COc1ccccc1-n1c(CCC(=O)O)ccc1-c1ccccc1 | 16 | 107 | 90* | -5 | -8 | -7
CCOC(=O)C1=C(C)N=c2sc(=Cc3ccc(OCC(=O)O)cc3)c(=O)n2C1c1ccc(SC)cc1 (stereo not given) | · | · | · | -154 | · | ·
COc1ccc(N2CCN(C(=O)CSc3nnc(-c4cccnc4)n3-c3ccccc3)CC2)cc1 | -5 | 101 | 94* | 0 | 0 | 0
COc1ccc(CNC(=O)Nc2cccs2)cc1OC | -7 | 108 | 5 | -8 | 0 | 0
COc1ccc(NC(=O)CSCC(=O)NCc2cccc(C(F)(F)F)c2)cc1 | · | 140 | -2 | -8 | -6 | 3
CC12CCC(=O)N1C(C(=O)NCCc1ccc(F)cc1)CS2 (stereo not given) | 2 | 99 | 2 | -4 | -9 | -1
COc1ccc(C(=O)NCc2cc(C)nc3ccccc23)cc1 | -1 | 92 | -10 | 0 | -4 | -1
O=C(N/N=C/c1ccc(O)cc1O)/C(=C/c1ccccc1)CCO | 8 | 105 | 81* | -3 | -8 | -3
COc1cc(C2C(C#N)=C(N)Oc3cc(N(C)C)ccc32)cc2c1OCO2 (stereo not given) | 30* | 102 | 7 | -109 | -12 | -5
COc1ccc(CCN2C(=O)CC(Nc3ccc(N4CCOCC4)cc3)C2=O)cc1OC (stereo not given) | 15 | 84 | 99* | -7 | -10 | -3
O=C1NC(=NCc2ccccc2)S/C1=C/c1ccc(O)cc1 | 7 | 93 | 94* | -7 | -6 | 1
CCOC(=O)c1c(-c2ccc(OC)cc2)csc1/N=C/C1C(=O)CCCC1=O | 34* | 91 | 48 | 10 | -5 | -2
c1ccc(-c2cc(N3CCCCCC3)n[nH]2)cc1 | -1 | 86 | 98* | 4 | -5 | -1
O=C(N/N=C/c1ccc(OCc2ccccc2)cc1)c1cc[n+](Cc2ccccc2)cc1 | 7 | 89 | -21 | -12 | -11 | 1
Nc1ncnc2c1nc(N1CCCCC1)n2[C@@H]1O[C@H](CO)[C@@H](O)[C@H]1O | · | 111 | -1 | 6 | -9 | -2
CCN(CC(=O)NCc1cccs1)C(=O)c1ccc(S(=O)(=O)N(C)C)cc1 | -4 | 100 | -9 | 0 | -3 | -2
C/C(=N\Nc1c(Cl)c(Cl)nc(C(=O)O)c1Cl)c1ccc(O)cc1 | 31* | 88 | · | 0 | 5 | 6
COc1ccc(-c2noc(CCC(=O)Nc3cccc(C(=O)NC4CC4)c3)n2)cc1OC | · | · | · | 3 | · | ·
c1ccc(Sc2cnc3ccccc3n2)cc1 | -4 | 90 | -5 | -1 | -5 | -2
CCCCn1c(SCC(=O)Nc2cc(C)on2)nnc1-c1cccnc1 | -2 | 113 | -4 | 22* | -3 | 1
COc1ccc(CCNC(=O)CSc2ccc3ccccc3c2)cc1OC | -6 | 94 | 99* | 8 | -7 | 1
CC1(S(=O)(=O)O)CC(=O)c2ccccc2C1=O (stereo not given) | 1 | 99 | 93* | -5 | -2 | -1
SMILES | M18AAP inhibitor | Yeast superoxide | ALR H2O2 inh | NRP1-CendR mod | A3G deaminase | APOBEC3A inh
COc1ccc2nc(NC(=O)CSC3=NCCS3)sc2c1 | 0 | 89 | 98* | 6 | -3 | -1
OCCC1CN(Cc2cccc3c2OCO3)CCN1Cc1ccccc1 (stereo not given) | 1 | 108 | 6 | 11 | 0 | 1
CSc1cccc(NC(=O)CN(c2cccc(C)c2)S(C)(=O)=O)c1 | 1 | 98 | · | 5 | -3 | -1
O=C(NCC1CCCO1)[C@@H]1CSC2c3ccccc3C(=O)N21 (stereo not given in full) | -14 | 96 | -17 | -6 | 28 | 3
O=C(NCc1ccccc1Cl)[C@H]1CCCN1C(=O)[C@H]1CCCN1C(=O)c1ccccc1 | · | · | · | 3 | · | ·
CCOC(=O)c1ccc(N2CCN(C(=O)c3ccccc3)CC2)c(NC(=O)c2ccco2)c1 | 1 | 100 | -2 | 31* | -4 | -1
O=C(O)Cc1sc(-c2ccccc2Cl)nc1-c1ccccc1 | 1 | 126 | 99* | -10 | -4 | -1
COc1cccc(NC(=S)NNC(=O)C(C)n2nc(C)c([N+](=O)[O-])c2C)c1 (stereo not given) | 17 | 120 | 84* | 0 | -5 | -3
O=C(NCCCn1ccnc1)c1cn(Cc2ccc(F)cc2)nn1 | 2 | 94 | 18 | -2 | -4 | 0
COc1ccc(OC)c(Nc2nc(-c3sc(C)nc3C)cs2)c1 | 9 | 95 | -3 | 0 | -5 | -4
COc1ccc(-c2cnc3c(NC(C)=O)cc(-c4cccc(C(=O)N(C)C)c4)cn23)cc1OC | · | · | · | -14 | · | ·
Cc1ccc(-n2[nH]c(C)c(/C=N/Nc3ccc([N+](=O)[O-])cc3[N+](=O)[O-])c2=O)cc1C | -1 | 97 | 7 | 41* | 2 | 2
CCOC(=O)C1=C(C)N(C)C(=O)NC1c1cc2c(cc1Br)OCO2 (stereo not given) | 2 | 98 | 0 | 21* | -9 | -3
COc1ccccc1C(OC(=O)c1cccs1)C(=O)NCC1CCCO1 (stereo not given) | 5 | 103 | -5 | 9 | 0 | 4
O=S(=O)(c1ccccc1)c1nc(-c2ccco2)oc1NCc1ccccc1 | -12 | 100 | 0 | -8 | -10 | 2
O=C(CCNS(=O)(=O)c1ccc(Cl)cc1)Nc1ccncc1 | -1 | 108 | 0 | 1 | -9 | -4
O=[N+]([O-])c1ccc(O)c(/C=N/n2c(-c3ccccc3)n[nH]c2=S)c1 | 17 | 108 | 93* | -9 | 26 | -8
COc1cccc(CNC(=O)Nc2cccs2)c1 | 6 | 104 | 99* | -28 | 9 | 3
O=C(CCCc1c[nH]c2ccccc12)NCCc1c[nH]c2ccccc12 | 6 | 96 | 11 | -10 | -9 | -5
CCOC(=O)N1CCN(C(=O)CSCC(=O)Nc2nc(-c3ccccc3)cs2)CC1 | -6 | 96 | · | -11 | -3 | -3
CC(C)CCNC(=O)C(c1ccc(O)cc1)N(Cc1cccs1)C(=O)C1COc2ccccc2O1 (stereo not given) | 3 | 115 | -4 | 5 | -3 | -2
COc1ccc(N2CCN(C(=O)CN(C)S(=O)(=O)c3cnc[nH]3)CC2)cc1 | 0 | 87 | 87* | -11 | -12 | -9
Cc1ccc(-n2nc(-c3ccc(N)cc3)cc2N)cc1 | 1 | 106 | 98* | -3 | -8 | -2
COc1ccccc1-c1nnc(SCC(=O)NC2CCCCC2)n1N | · | 82 | 1 | -12 | -3 | -1
Cc1ccc(-c2csc(/C(C#N)=C(\O)CN3CCN(C(=O)c4ccco4)CC3)n2)cc1 | -12 | 107 | 99* | -22 | -8 | -3
O=C(NC(=O)c1ccccc1)NC1(C(F)(F)F)OCCO1 | 9 | 96 | -11 | · | 0 | 1
Clc1cccc2sc(N3CCCCC3)nc12 | 3 | 100 | -6 | 6 | -3 | -1

Compound activity as filed in PubChem.
